Several values for one entry are separate records, joined by “and”; a condition that tells them apart may be missing. Equal values may be shown once. Results filed as inconclusive are left out. Where a structure was tested more than once in an assay, its records may differ in their call. Activity calls are given as the source filed them. Unless noted, calls come from the whole dose curve.
What was measured:
[1] = Nuclear factor erythroid 2-related factor 2/antioxidant responsive element (Nrf2/ARE) small molecule agonists: qHTS cell viability counter screen in human keratinocytes (AID 1919968; active = well fitted curve in the direction sought with a large enough effect in the repeat runs; an effect the other way counts as inactive or inconclusive; note: nearly all actives have a fitted effect of over 55% in size)
Outline: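 Measured as CellTiter-Fluor fluorescence, this readout tracks cytotoxicity in the same wells as the ARE-luciferase screen. HaCaT reporter cells (1,500/well) received compounds after a 5 h pre-incubation and were exposed for 23 h.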

[2] = Nuclear factor erythroid 2-related factor 2/antioxidant responsive element (Nrf2/ARE) small molecule agonists: luciferase reporter gene qHTS assay in human keratinocytes (AID 1919969); note: nearly all actives have a fitted effect of over 35% in size; note: potency is the fitted concentration of half-maximal effect
[3] = target: Gonadotropin-releasing hormone receptor (Homo sapiens) (UniProt P30968); test: Human gonadotropin-releasing hormone receptor (GnRHR) small molecule agonists, calcium flux assay in GnRHR-HEK293 cells (AID 1920063); note: nearly all actives have a fitted effect of over 35% in size
Outline: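 Fluorescence kinetics (480 nm excitation, 540 nm emission; 3 min, 1 s steps) report calcium mobilisation in human GnRHR-HEK293 cells in agonist mode. Dye incubation: 1 h, 37 C.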

[4] = target: KiSS-1 receptor (Homo sapiens) (UniProt Q969F8); test: Human kisspeptin (KISS1R) small molecule agonists, calcium flux assay in KISS1R-HEK293 cells (AID 1920064; active = well fitted curve in the direction sought with a large enough effect in the repeat runs; an effect the other way counts as inactive or inconclusive)
Outline: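 Measures KISS1R agonism through calcium-sensitive dye fluorescence in stably transfected HEK293 cells, read for 3 min after pin-tool compound delivery; 15-point titrations in triplicate.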

[5] = G protein-coupled receptor (GPCR) small molecule agonists, calcium flux assay: HEK293 wild type cell line counter screen (AID 1920065)
Outline: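 Readout: fluorescence at 480 nm excitation/540 nm emission, sampled at 1 s intervals for 3 min. Cells had been cultured 18 h, then dye-loaded 1 h at 37 C before compound or ATP addition.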

[6] = p53 small molecule agonists, cell-based qHTS assay with human liver microsomes: qHTS cell viability counter screen (AID 1963579); note: nearly all actives have a fitted effect of over 45% in size
Outline: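 Seed p53RE-bla cells at 4,000 per well; incubate 5 h at 37 C; add compound, human liver microsomes and NADPH; incubate 16 h at 37 C; add CellTiter-Glo; after 30 min at room temperature, read luminescence.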

[7] = p53 small molecule agonists, cell-based qHTS assay with rat liver microsomes: qHTS cell viability counter screen (AID 1963580); note: nearly all actives have a fitted effect of over 45% in size
Outline: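 HCT-116 p53RE-bla, 4,000 cells/well, 5 h pre-incubation; cpd + rat liver microsomes 0.5 mg/mL + NADPH 0.5 mg/mL (final); 16 h, 37 C; CellTiter-Glo, 30 min RT; luminescence.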

[8] = p53 small molecule agonists, cell-based qHTS assay: qHTS cell viability counter screen (AID 1963581); note: nearly all actives have a fitted effect of over 45% in size
Outline: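 In the same plates used for the p53 bla reporter, HCT-116 cells given compounds for 16 h at 37 C received CellTiter-Glo; luminescence was recorded 30 min later at room temperature.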

[9] = target: 5-hydroxytryptamine receptor 2A (Homo sapiens) (UniProt P28223); test: 5-hydroxytryptamine receptor 2A (HTR2A) small molecule antagonists, cell-based qHTS assay (AID 1963586); note: nearly all actives have a fitted effect of over 45% in size
Outline: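 Antagonist-mode intracellular calcium assay: DOI (4 nM) added after 5 min compound pre-incubation at room temperature to dye-loaded HTR2A-CHO cells. Fluorescence followed for 3 min, sampled every second.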

[10] = target: 5-hydroxytryptamine receptor 2A (Homo sapiens) (UniProt P28223); test: 5-hydroxytryptamine receptor 2A (HTR2A) small molecule agonists, cell-based qHTS assay (AID 1963587); note: nearly all actives have a fitted effect of over 30% in size; note: potency is the fitted concentration of half-maximal effect
Outline: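 Kinetic calcium-flux fluorescence (2 min, 1 sec intervals) after compound addition in agonist mode. HTR2A-CHO cells were cultured 18 h, then dye-loaded 1 h at 37 C.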

[11] = target: Muscarinic acetylcholine receptor M1 (Homo sapiens) (UniProt P11229); test: Cholinergic receptor muscarinic 1 (CHRM1) small molecule antagonists, cell-based qHTS assay (AID 1963588); note: nearly all actives have a fitted effect of over 40% in size
Outline: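 CHRM1-CHO calcium-flux assay, antagonist mode. Cells were seeded 18 h, dye-loaded 1 h at 37 C and given compound for 5 min at RT, then acetylcholine was added at 50nM. FDSS fluorescence was read 3 min; 15 concentrations, three runs.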

[12] = target: Muscarinic acetylcholine receptor M1 (Homo sapiens) (UniProt P11229); test: Cholinergic receptor muscarinic 1 (CHRM1) small molecule agonists, cell-based qHTS assay (AID 1963589); note: nearly all actives have a fitted effect of over 35% in size
Outline: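 Each compound was tested at 15 concentrations across three independent runs on dye-loaded CHO cells stably expressing human CHRM1, reading intracellular calcium fluorescence kinetically at 1 sec intervals.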

[13] = cAMP Responsive Elements (CRE) small molecule agonists, cell-based qHTS assay (AID 1963590)
Outline: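 Cell line: CRE-bla HEK 293T; medium DMEM/10% dialyzed FBS/0.1 mM NEAA/1 mM pyruvate/25 mM HEPES; 3 h compound exposure; beta-lactamase FRET readout after 2 h substrate loading at RT.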

[14] = cAMP Responsive Elements (CRE) small molecule antagonists, cell-based qHTS assay (AID 1963591; active = well fitted inhibition curve with a large enough effect in the signal ratio in the repeat runs, not every such curve was filed as active; the % refers to the signal ratio)
Outline: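 Inhibition of NKH477-driven (0.25 uM final) CRE-beta-lactamase signal in HEK293T cells, 3 h compound exposure at 37 °C, detected by FRET substrate fluorescence.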

[15] = target: Beta-2 adrenergic receptor (Homo sapiens) (UniProt P07550); test: Adrenergic beta2 receptor (ADRB2) small molecule antagonists, cell-based qHTS assay (AID 1963592); note: series mostly up to about 92 µM; nearly all actives have a fitted effect of over 50% in size
Outline: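 Cells (CHO, stable ADRB2 overexpression) incubated 18-20hr at 37C; compounds added from DMSO; agonist mix (1nM isoproterenol, 100uM IBMX, 25uM Ro-20-1724) added; 0.5hr RT; d2-cAMP and anti-cAMP-cryptate added; 1hr RT; 665/615 nm read.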

[16] = target: D(2) dopamine receptor (Homo sapiens) (UniProt P14416); test: Dopamine D2 receptor (DRD2) small molecule agonists, cell-based qHTS assay (AID 1963594); note: nearly all actives have a fitted effect of over 35% in size
Outline: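 cAMP accumulation in DRD2-HEK293 cells measured by HTRF after 1 h detection; compounds added 10 min before NKH477 (200nM […]) forskolin-analogue stimulation, 30 min at room temperature, with Ro20-1724 present at 0.1 mM final.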

[17] = target: D(2) dopamine receptor (Homo sapiens) (UniProt P14416); test: Dopamine D2 receptor (DRD2) small molecule antagonists, cell-based qHTS assay (AID 1963595; active = well fitted inhibition curve with a large enough effect in the signal ratio in the repeat runs, with a control signal flat; the % refers to the signal ratio)
Outline: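 DRD2-HEK293; 0.1 mM Ro20-1724; cpd 10 min RT; NKH477 200 nM + quinpirole 12 nM, 30 min RT; HTRF cAMP (cAMP-d2/anti-cAMP cryptate), 665/620 nm ratio after 1 h.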

[18] = target: Beta-2 adrenergic receptor (Homo sapiens) (UniProt P07550); test: Adrenergic beta2 receptor (ADRB2) small molecule agonists, cell-based qHTS assay (AID 1963593);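 note: CHO cells stably overexpressing human ADRB2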
Outline: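 CHO cells stably over-expressing ADRB2 were plated overnight at 37C, then dosed with compounds plus a stimulation mix containing 100uM IBMX and 25uM Ro-20-1724 for 0.5hr at room temperature. cAMP was measured by HTRF competition, 1hr.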
% is set by controls: 0 for no effect and ±100 for the full control effect.

Chain of Muscarinic acetylcholine receptor M1 (Homo sapiens) (P11229 whole entry, looked up): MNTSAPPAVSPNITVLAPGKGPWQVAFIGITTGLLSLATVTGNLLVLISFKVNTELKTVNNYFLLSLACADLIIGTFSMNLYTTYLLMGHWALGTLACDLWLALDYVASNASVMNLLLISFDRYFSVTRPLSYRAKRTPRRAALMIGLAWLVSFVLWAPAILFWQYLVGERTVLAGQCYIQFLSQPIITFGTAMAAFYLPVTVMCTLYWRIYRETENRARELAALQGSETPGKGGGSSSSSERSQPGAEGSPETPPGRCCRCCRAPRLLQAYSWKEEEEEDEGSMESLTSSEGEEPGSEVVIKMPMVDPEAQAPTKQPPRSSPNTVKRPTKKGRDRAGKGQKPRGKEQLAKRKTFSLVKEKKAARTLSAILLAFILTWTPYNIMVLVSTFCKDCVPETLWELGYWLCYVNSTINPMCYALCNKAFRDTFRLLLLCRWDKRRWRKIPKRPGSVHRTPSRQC
Chain of Gonadotropin-releasing hormone receptor (Homo sapiens) (P30968 whole entry, looked up): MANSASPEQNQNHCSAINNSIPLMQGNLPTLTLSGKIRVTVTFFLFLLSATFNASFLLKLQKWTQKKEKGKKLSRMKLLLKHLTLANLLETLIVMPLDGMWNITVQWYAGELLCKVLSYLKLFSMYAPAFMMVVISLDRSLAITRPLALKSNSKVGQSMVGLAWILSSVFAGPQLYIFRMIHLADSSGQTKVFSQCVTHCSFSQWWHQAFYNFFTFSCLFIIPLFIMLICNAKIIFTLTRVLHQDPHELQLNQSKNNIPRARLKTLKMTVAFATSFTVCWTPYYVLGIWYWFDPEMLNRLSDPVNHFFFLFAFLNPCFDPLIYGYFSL
Chain of D(2) dopamine receptor (Homo sapiens) (P14416 whole entry, looked up): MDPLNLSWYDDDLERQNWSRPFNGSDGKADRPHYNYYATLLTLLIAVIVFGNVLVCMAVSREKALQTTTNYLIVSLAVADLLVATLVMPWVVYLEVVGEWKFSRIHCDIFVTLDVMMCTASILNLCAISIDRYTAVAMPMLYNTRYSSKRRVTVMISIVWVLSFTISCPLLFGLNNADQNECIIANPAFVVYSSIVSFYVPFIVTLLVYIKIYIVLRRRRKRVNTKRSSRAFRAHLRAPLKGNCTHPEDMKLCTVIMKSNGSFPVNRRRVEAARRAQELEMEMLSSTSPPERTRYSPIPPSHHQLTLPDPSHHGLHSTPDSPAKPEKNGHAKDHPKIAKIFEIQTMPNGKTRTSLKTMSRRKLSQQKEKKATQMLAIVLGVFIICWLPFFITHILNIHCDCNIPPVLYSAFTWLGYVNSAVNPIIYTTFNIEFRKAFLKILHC
Chain of 5-hydroxytryptamine receptor 2A (Homo sapiens) (P28223 whole entry, looked up): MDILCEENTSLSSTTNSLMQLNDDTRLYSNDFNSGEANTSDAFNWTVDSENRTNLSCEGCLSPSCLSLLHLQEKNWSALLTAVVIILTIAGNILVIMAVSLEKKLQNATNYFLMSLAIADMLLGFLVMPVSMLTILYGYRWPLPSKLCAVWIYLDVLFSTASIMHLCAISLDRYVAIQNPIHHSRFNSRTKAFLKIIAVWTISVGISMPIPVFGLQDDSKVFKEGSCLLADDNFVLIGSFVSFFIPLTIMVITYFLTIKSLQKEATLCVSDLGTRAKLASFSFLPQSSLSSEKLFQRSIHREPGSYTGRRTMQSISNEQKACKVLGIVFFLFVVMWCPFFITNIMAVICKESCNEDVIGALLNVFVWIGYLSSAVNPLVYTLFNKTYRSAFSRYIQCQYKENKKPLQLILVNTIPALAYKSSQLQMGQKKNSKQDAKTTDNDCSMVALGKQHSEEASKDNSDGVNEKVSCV
Chain of KiSS-1 receptor (Homo sapiens) (Q969F8 whole entry, looked up): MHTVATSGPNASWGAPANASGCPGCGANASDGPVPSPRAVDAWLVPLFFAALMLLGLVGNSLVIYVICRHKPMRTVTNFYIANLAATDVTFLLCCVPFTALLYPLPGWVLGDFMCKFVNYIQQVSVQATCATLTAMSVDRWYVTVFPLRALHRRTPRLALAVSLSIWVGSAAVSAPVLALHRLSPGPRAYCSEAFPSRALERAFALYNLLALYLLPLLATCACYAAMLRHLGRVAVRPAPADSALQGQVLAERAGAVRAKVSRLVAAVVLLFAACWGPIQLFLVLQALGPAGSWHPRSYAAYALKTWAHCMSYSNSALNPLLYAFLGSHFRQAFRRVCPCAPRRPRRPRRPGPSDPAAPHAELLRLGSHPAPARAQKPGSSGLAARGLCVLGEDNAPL
Chain of Beta-2 adrenergic receptor (Homo sapiens) (P07550 whole entry, looked up): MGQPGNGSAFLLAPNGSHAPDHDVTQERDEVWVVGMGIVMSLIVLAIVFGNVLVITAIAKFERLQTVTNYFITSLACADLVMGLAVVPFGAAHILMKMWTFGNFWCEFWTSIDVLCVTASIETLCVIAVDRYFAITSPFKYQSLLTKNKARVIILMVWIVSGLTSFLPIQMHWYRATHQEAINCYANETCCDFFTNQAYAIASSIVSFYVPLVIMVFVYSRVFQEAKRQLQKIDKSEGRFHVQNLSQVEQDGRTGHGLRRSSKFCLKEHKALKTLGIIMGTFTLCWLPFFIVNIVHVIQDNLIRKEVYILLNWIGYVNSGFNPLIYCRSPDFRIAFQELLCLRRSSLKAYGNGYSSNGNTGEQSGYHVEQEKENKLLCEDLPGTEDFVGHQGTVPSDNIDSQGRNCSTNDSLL

CC1=CC[C@@H]2C[C@H]1C2(C)C
inactive: activity change, negative = cytotoxicity [1] -0.0198% [at 19 µM] | activity, positive = activation [2] -20.3% [at 19 µM] | activity change [3] 0.0518% [at 11.8 µM, stronger effect = higher value] | activation [4] -0.901% [at 15.8 µM] | activation [5] -1.47% [at 11.8 µM] | activity change, negative = cytotoxicity [6] -2.33% [at 13.5 µM] | activity change, negative = cytotoxicity [7] 4.85% [at 13.5 µM] | activity change, negative = cytotoxicity [8] -11.2% [at 13.5 µM] | activity, negative = inhibition [9] 6.44% [at 12.7 µM] | activation [10] -0.177% [at 15.9 µM] | activity, negative = inhibition [11] -2.89% [at 12.6 µM] | activation [12] -0.0486% [at 15.8 µM] | activation [13] 0.0762% [at 19 µM] | activity change, negative = inhibition [14] 3.33% [at 18.9 µM] | activity change, negative = inhibition [15] -16.3% [at 19 µM] | activation [16] -0.279% [at 19 µM] | activity change, negative = inhibition [17] -2.93% [at 18.9 µM]

c1ccc2c(c1)-c1cccc3c1c-2cc1ccccc13
inactive: Potency [1] | Potency [3] | Potency [4] | Potency [5] | Potency [6] | Potency [7] | Potency [8] | Potency [9] | Potency [10] | Potency [11] | Potency [12] | Potency [13] | Potency [15] | Potency [16] | Potency [17]
active: Potency [2] 23.8 µM and 21.7 µM

OCC(CO)(CO)CO
inactive: Potency [1] | Potency [2] | Potency [3] | Potency [4] | Potency [5] | Potency [6] | Potency [7] | Potency [8] | Potency [9] | Potency [10] | Potency [11] | Potency [12] | Potency [13] | Potency [14] | Potency [15] | Potency [16] | Potency [17]

CC(=O)OCc1ccccc1
inactive: Potency [1] | Potency [2] | Potency [3] | Potency [4] | Potency [5] | Potency [6] | Potency [7] | Potency [8] | Potency [9] | Potency [10] | Potency [11] | Potency [12] | Potency [13] | Potency [18] | Potency [16] | Potency [17]

CC(=O)CC(=O)Nc1ccccc1
inactive: Potency [1] | Potency [2] | Potency [3] | Potency [4] | Potency [5] | Potency [6] | Potency [7] | Potency [8] | Potency [9] | Potency [10] | Potency [12] | Potency [13] | Potency [14] | Potency [15] | Potency [16] | Potency [17]

CC(C)(N=C=O)c1cccc(C(C)(C)N=C=O)c1
inactive: Potency [1] | Potency [2] | Potency [3] | Potency [4] | Potency [5] | Potency [6] | Potency [7] | Potency [8] | Potency [9] | Potency [10] | Potency [11] | Potency [12] | Potency [13] | Potency [14] | Potency [15] | Potency [16] | Potency [17]

N[C@H](Cc1c[nH]c2ccccc12)C(=O)O
inactive and 19 µM (active): Potency [10]
inactive: Potency [1] | Potency [2] | Potency [3] | Potency [4] | Potency [5] | Potency [6] | Potency [7] | Potency [8] | Potency [11] | Potency [12] | Potency [13] | Potency [14] | Potency [15] | Potency [18] | Potency [16]

From PubChem BioAssay (Tox21)
